# “And” between values parts separate entries of the source, which are not always exact repeats. Equal entries are not always repeated. Records with an inconclusive call do not appear. Where a call stands in place of a potency, no number is given. The source made the active and inactive calls. Unless noted, the call rests on the fitted dose curve.
# What was measured:
# [1] = molecular target: Glucocorticoid receptor (Homo sapiens) (UniProt P04150); assay: qHTS assay for small molecule agonists of glucocorticoid receptor signaling (AID 588532; active means well fitted curve in the direction sought with a large enough effect in the signal ratio, with a control signal flat; the % refers to the signal ratio); settings: HeLa MMTV-bla, beta-lactamase ratio, agonist, 18 h; stronger effect = higher value; percent of dexamethasone control, DMSO zero
# Sequence of Glucocorticoid receptor (Homo sapiens) (P04150 whole entry, looked up): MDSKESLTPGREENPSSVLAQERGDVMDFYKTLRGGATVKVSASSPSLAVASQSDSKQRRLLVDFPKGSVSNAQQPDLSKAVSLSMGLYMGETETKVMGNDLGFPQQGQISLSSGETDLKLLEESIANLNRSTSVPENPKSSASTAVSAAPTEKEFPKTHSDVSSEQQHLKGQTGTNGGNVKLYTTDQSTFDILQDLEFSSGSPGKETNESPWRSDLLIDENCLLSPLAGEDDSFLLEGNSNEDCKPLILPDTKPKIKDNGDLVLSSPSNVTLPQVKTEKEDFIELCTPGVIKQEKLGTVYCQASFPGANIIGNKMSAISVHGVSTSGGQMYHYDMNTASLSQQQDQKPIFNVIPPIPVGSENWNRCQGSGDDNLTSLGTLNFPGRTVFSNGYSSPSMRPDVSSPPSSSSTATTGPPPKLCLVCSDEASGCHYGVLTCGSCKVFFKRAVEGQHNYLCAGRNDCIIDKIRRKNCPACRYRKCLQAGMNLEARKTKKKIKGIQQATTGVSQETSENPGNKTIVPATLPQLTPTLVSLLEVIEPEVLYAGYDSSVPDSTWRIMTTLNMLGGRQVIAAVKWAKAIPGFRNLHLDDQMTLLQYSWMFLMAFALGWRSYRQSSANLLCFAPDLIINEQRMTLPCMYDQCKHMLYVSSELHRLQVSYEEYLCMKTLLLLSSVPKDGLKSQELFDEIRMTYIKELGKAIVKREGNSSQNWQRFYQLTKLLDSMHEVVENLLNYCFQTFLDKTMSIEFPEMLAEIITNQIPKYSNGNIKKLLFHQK
# Method in brief: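 MMTV-bla HeLa beta-lactamase reporter cells in 1% charcoal/dextran FBS medium, compounds up to 92 uM for 18 h at 37 C, CCF4 readout; normalized to 0.1 uM dexamethasone (100%), EC50 and efficacy from Hill fits.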
# [2] = molecular target: Glucocorticoid receptor (Homo sapiens) (UniProt P04150); assay: qHTS assay for small molecule antagonists of glucocorticoid receptor signaling (AID 588533; active means well fitted inhibition curve with a large enough effect in the signal ratio, with a control signal flat, not every such curve was filed as active; the % refers to the signal ratio;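 further: cells stimulated with 2 nM dexamethasone as agonist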)
# Method in brief: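 Antagonist-mode qHTS: compound titrations added to GRE-bla HeLa cells, then dexamethasone 2 nM final; 18 h, 37 C. CCF4 FRET fluorescence normalized to dexamethasone and DMSO; IC50 from Hill fit.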
# [3] = molecular target: Peroxisome proliferator-activated receptor delta (Homo sapiens) (UniProt Q03181); assay: qHTS assay for small molecule agonists of peroxisome proliferator-activated receptor delta signaling (AID 588534)
# Sequence of Peroxisome proliferator-activated receptor delta (Homo sapiens) (Q03181 whole entry, looked up): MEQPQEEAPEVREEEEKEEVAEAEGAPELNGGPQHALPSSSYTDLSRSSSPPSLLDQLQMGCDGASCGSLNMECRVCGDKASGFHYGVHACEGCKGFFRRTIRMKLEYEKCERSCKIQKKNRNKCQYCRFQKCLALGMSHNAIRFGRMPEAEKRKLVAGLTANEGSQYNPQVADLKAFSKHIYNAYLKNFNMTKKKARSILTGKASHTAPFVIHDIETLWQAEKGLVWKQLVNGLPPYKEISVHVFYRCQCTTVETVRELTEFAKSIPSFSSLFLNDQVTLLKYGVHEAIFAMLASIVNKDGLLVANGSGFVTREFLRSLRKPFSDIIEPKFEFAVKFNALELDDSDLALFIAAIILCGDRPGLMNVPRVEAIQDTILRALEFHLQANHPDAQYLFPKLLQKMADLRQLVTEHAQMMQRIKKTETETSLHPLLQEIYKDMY
# Method in brief: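 Reporter cells were plated and held 5 hrs at 37 C before compounds were added. After 18 hrs at 37 C, CCF4 dye was loaded for 2 hrs at RT and fluorescence measured.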
# [4] = qHTS assay for small molecule antagonists of peroxisome proliferator-activated receptor delta signaling (AID 588535; active means well fitted inhibition curve with a large enough effect in the signal ratio, with a control signal flat, not every such curve was filed as active; the % refers to the signal ratio;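 on max response: cells co-treated with a PPAR-delta agonist as stimulator during compound exposure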); settings: HEK293T PPARd-UAS-bla, beta-lactamase FRET ratio, 18 h; 460 nm channel
# Method in brief: (§1)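 Cells were seeded at 4000 per well in assay medium containing 2% charcoal/dextran FBS and held 5 hrs at 37 C. Compounds were then added for 18 hrs. CCF4 substrate was applied for 2 hrs at room temperature before fluorescence reading.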
# [5] = molecular target: Peroxisome proliferator-activated receptor delta (Homo sapiens) (UniProt Q03181); assay: as above
# Method in brief: as §1
# [6] = molecular target: Peroxisome proliferator-activated receptor gamma (Homo sapiens) (UniProt P37231); assay: qHTS assay for small molecule agonists of peroxisome proliferator-activated receptor gamma signaling (AID 588536; active means well fitted curve in the direction sought with a large enough effect in the signal ratio, with a control signal flat, not every such curve was filed as active; the % refers to the signal ratio)
# Sequence of Peroxisome proliferator-activated receptor gamma (Homo sapiens) (P37231 whole entry, looked up): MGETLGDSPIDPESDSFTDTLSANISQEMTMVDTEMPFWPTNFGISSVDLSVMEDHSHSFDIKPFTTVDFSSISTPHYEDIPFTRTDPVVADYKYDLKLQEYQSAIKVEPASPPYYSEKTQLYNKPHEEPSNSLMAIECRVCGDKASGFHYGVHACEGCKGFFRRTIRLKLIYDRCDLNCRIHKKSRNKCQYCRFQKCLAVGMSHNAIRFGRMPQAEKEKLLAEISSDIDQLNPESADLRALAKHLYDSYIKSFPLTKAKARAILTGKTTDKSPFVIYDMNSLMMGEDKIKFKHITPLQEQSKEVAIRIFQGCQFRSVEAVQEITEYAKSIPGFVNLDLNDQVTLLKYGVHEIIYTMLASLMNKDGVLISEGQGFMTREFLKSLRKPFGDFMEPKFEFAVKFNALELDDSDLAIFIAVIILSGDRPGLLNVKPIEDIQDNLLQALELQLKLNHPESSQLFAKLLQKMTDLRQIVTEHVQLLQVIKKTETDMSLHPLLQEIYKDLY
# Method in brief: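 Test agents, titrated, stimulated HEK293 UAS-bla cells overnight (16 h, 37 C). Substrate CCF4 was then added for two hours at room temperature before fluorescence reading.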
# [7] = molecular target: Bile acid receptor (Homo sapiens) (UniProt Q96RI1); assay: qHTS assay for small molecule agonists of farnesoid X receptor signaling (AID 588527); settings: HEK293T FXR-UAS-bla, beta-lactamase ratio, 16 h; stronger effect = higher value; further: series mostly up to about 77 µM
# Sequence of Bile acid receptor (Homo sapiens) (Q96RI1 whole entry, looked up): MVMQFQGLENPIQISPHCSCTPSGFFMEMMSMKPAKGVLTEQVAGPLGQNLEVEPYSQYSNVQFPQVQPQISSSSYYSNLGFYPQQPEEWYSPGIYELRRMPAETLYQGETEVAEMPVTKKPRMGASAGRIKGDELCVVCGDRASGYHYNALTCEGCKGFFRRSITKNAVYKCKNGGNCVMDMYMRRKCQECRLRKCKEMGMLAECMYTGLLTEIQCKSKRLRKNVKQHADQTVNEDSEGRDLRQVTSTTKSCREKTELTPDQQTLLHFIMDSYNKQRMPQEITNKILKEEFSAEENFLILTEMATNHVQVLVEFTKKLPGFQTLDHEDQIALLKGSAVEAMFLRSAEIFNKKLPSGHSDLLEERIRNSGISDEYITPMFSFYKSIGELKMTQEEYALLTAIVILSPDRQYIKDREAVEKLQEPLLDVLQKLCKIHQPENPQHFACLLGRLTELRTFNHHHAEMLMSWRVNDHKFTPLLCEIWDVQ
# Method in brief: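 Read-out: beta-lactamase reporter fluorescence with CCF4 substrate in GeneBLAzer FXR-UAS-bla HEK293T cells, after 16 h compound exposure at 37 C. Response scaled between DMSO basal (0%) and chenodeoxycholic acid at 100 uM (100%).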
compound,measurement,setting,value
CCCCCCCCCC(CC)c1ccc(S(=O)(=O)O)cc1 (centres undefined),activation,[1],8.71% (inactive) and 0.614% (inactive)
same,Potency,[2],inactive
same,outcome,[3],inactive
same,max response,[4],-20.6% and 1.67%
same,Potency,[5],inactive
same,outcome,[6],inactive
CCCCC(CC)COC(=O)c1ccc(N(C)C)cc1 (centres undefined),activation,[7],-1.15% (inactive) and -5.13% (inactive)
same,outcome,[3],inactive
COC(=O)c1c(Cl)c(Cl)c(C(=O)OC)c(Cl)c1Cl,activation,[7],2.52% (inactive)
same,outcome,[3],inactive
COc1ccc(C(c2ccc(OC)cc2)C(Cl)(Cl)Cl)cc1,activation,[7],7.99% (inactive) and 4.38% (inactive) and 7.59% (inactive)
same,activation,[1],4.73% (inactive) and 3.18% (inactive) and 4.31% (inactive)
same,outcome,[3],inactive
same,outcome,[6],inactive
O=S(=O)(O)C(F)(F)C(F)(F)C(F)(F)C(F)(F)F,activation,[1],0.888% (inactive)
same,Potency,[2],inactive
same,outcome,[3],inactive
same,max response,[4],48.3% and 16.2%
same,Potency,[5],inactive
same,outcome,[6],inactive
Nc1ccc(O)c([N+](=O)[O-])c1,outcome,[3],inactive
CN1C(=O)c2ccccc2C1=O,outcome,[3],inactive
CC(C)C(C)(C)C(C)(C)C(C)(C)S,outcome,[3],inactive
CN(C)NC(=O)CCC(=O)O,outcome,[3],inactive
same,max response,[4],-12.7% and 32.6%
same,Potency,[5],inactive
same,outcome,[6],inactive
CCCCCCCCOc1ccc(C(=O)c2ccccc2)c(O)c1,activation,[7],-1.08% (inactive)
same,outcome,[3],inactive
CCCCCCCCCCCCCCCC[N+](C)(C)C,activation,[1],4.02% (inactive)
same,Potency,[2],inactive
same,outcome,[3],inactive
same,max response,[4],-6.14%
same,Potency,[5],inactive
CN(C)c1ccc(N=NS(=O)(=O)O)cc1,outcome,[3],inactive
CCCCCCCCc1ccc(O)cc1,activation,[1],0.354% (inactive) and -8.06% (inactive)
same,outcome,[3],inactive
same,max response,[4],-43.1% and -32.6%
same,Potency,[5],inactive
same,outcome,[6],inactive
CC(C)(C)C(O)C(Oc1ccc(Cl)cc1)n1cncn1 (centres undefined),outcome,[6],inactive
O=S(=O)(O)C(F)(F)C(F)(F)C(F)(F)C(F)(F)C(F)(F)C(F)(F)C(F)(F)C(F)(F)F,outcome,[6],inactive
CCCCOC(=O)c1ccccc1C(=O)OCc1ccccc1,activation,[1],3.04% (inactive) and 3.89% (inactive)
same,Potency,[2],inactive
same,outcome,[3],inactive
same,max response,[4],-18.4% and -2.86%
same,Potency,[5],inactive
same,outcome,[6],inactive
OCc1c[nH]c2ccccc12,activation,[7],1.66% (inactive)
same,outcome,[3],inactive
[Cl][In]([Cl])[Cl],outcome,[3],inactive
S=c1[nH]c2ccccc2s1,activation,[7],-0.945% (inactive) and -0.0694% (inactive)
same,outcome,[3],inactive
O=C(NO)c1ccccc1,activation,[7],-3.15% (inactive)
same,outcome,[3],inactive
O=c1cc(-c2ccccc2)oc2ccccc12,outcome,[3],inactive
CCCOC(=O)c1ccc(O)cc1,activation,[7],0.147% (inactive) and -2.34% (inactive) and 4.63% (inactive)
same,outcome,[3],inactive
C=CCNC(N)=S,outcome,[3],inactive
C[C@]12C[C@H](O)[C@H]3[C@@H](CCC4=CC(=O)CC[C@@]43C)[C@@H]1CC[C@@H]2C(=O)CO,activation,[7],-2.3% (inactive)
same,outcome,[3],inactive
CO/C=C(/C(=O)OC)c1ccccc1Oc1cc(Oc2ccccc2C#N)ncn1,activation,[1],-0.939% (inactive)
same,outcome,[3],inactive
Cc1ccc(N)cc1O,outcome,[3],inactive
Nc1ccccc1N,outcome,[3],inactive
Brc1ccccc1-c1ccccc1,outcome,[3],inactive
COc1ccccc1O,activation,[7],-0.0206% (inactive) and -3.83% (inactive) and 1.01% (inactive)
same,outcome,[3],inactive
CN(C)[C@@H]1C(=O)C(C(N)=O)=C(O)[C@@]2(O)C(=O)C3=C(O)c4c(O)cccc4[C@@](C)(O)[C@H]3[C@H](O)[C@@H]12,outcome,[6],inactive
